We go through 6 compounds from PubChem BioAssay (NCATS).

Unmarked numbers belong to inactive results. Records with an inconclusive call do not appear. Calls of active or inactive are those of the source. Unless noted, calls follow the shape of the dose curve; as a rule, active = well fitted curve in the direction sought with a large enough effect; inconclusive = small, poorly fitted or top-dose-only effect, or another doubt; inactive = no such curve, though single readings can be large; an effect the other way counts as inactive or inconclusive.

Assay [1] can be described thus: AP1 Signaling Pathway (AID 357; active = well fitted curve in either direction with a large enough effect, not every such curve was filed as active;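 also: ME-180 reporter cells stimulated with EGF at its EC50 level; % is scaled to controls: 0 for no effect and ±100 for the full control effect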). As to conditions: ME-180 AP-1-bla reporter, EGF-induced, beta-lactamase ratio, 5 h; at 7.69 µM (top of the series) unless noted. The essentials: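 In this screen, ME-180 cells in Opti-MEM with 0.5% dialyzed FBS received EC50 EGF and compound titrations for 5 h. AP-1 reporter beta-lactamase was detected via CCF4 ratio, giving AC50 for positive and negative modulators.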

For assay [2], the target named is Cytochrome P450 1A2 (Homo sapiens) (UniProt P05177). The assay can be described thus: p450-cyp1a2 (AID 410; calls by dose curve; also: potency is read from the fitted curve at half-maximal effect;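 as to activity change, negative = inhibition: -100% = full effect of reference inhibitor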). In short, it runs like this: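 Luminescent demethylation readout: Luciferin-ME (100uM, equal to Km) turned over by 20nM CYP1A2 for 60 min at room temperature after NADPH regeneration addition, following 10 min compound preincubation. Normalization used 57 uM furafylline as full inhibition.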
Chain of Cytochrome P450 1A2 (Homo sapiens) (P05177 whole entry, looked up): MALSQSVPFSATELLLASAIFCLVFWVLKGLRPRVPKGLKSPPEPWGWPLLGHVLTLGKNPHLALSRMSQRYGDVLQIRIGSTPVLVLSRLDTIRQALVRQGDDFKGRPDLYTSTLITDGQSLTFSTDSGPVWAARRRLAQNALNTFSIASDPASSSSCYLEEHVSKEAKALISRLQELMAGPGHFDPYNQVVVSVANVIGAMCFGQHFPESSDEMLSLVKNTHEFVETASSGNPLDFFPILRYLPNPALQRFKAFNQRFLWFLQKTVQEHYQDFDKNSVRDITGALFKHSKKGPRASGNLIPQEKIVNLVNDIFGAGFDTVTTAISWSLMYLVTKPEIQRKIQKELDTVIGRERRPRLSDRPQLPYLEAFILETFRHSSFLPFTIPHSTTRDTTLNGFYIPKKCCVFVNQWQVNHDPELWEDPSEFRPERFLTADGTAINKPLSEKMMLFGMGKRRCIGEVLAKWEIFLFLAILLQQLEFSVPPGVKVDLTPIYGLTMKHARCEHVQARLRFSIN

The nature of assay [3]: NFAT Signaling Pathway (AID 444; active = well fitted curve in either direction with a large enough effect, not every such curve was filed as active;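 also: carbachol stimulus at about its EC50 of 1 µM final; % is scaled to controls: 0 for no effect and ±100 for the full control effect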). As to conditions: Jurkat NFAT-bla M1, carbachol, beta-lactamase ratio, 5 h; at 7.69 µM (top of the series) unless noted. In short, it runs like this:
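Read-out: CCF4 FRET ratio (460 nm/530 nm) after 1 h RT dye loading, used for %activity and AC50 from titration series. Cells: Jurkat NFAT-β-lactamase/M1 line, treated with compound plus 1 uM carbachol for 5 h, 37 °C.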

The nature of assay [4]: Stat Signaling Pathway (AID 446; active = well fitted curve in either direction with a large enough effect, not every such curve was filed as active;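 also: ME-180 cervical cancer cells given 40 pM IL-6 alongside compound; SIE-controlled beta-lactamase reporter measured as 460/530 nm FRET emission ratio; % is scaled to controls: 0 for no effect and ±100 for the full control effect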). As to conditions: ME-180 (cervical carcinoma) SIE beta-lactamase reporter, IL-6 stimulated, 5 h; at 7.69 µM (top of the series) unless noted. In short, it runs like this:
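Emission at 460 and 530 nm (excitation 405 nm) reports SIE-controlled beta-lactamase in ME-180 cells. Cells received compound with 40 pM IL-6 for 5 hrs at 37 C; data scaled between 300 pM IL-6 and 125 nM JAK-inhibitor controls.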

The target of assay [5] is Glucocorticoid receptor (Homo sapiens) (UniProt P04150). Description: GR-GFP Redistribution (AID 450;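 active = compounds whose dose series gives a full or clear partial fitted curve of increased nuclear translocation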; also: potency is read from the fitted curve at half-maximal effect). As to conditions: U2OS GR-GFP nuclear translocation, laser cytometry, 2 h.
Chain of Glucocorticoid receptor (Homo sapiens) (P04150 whole entry, looked up, the tested form may be a part): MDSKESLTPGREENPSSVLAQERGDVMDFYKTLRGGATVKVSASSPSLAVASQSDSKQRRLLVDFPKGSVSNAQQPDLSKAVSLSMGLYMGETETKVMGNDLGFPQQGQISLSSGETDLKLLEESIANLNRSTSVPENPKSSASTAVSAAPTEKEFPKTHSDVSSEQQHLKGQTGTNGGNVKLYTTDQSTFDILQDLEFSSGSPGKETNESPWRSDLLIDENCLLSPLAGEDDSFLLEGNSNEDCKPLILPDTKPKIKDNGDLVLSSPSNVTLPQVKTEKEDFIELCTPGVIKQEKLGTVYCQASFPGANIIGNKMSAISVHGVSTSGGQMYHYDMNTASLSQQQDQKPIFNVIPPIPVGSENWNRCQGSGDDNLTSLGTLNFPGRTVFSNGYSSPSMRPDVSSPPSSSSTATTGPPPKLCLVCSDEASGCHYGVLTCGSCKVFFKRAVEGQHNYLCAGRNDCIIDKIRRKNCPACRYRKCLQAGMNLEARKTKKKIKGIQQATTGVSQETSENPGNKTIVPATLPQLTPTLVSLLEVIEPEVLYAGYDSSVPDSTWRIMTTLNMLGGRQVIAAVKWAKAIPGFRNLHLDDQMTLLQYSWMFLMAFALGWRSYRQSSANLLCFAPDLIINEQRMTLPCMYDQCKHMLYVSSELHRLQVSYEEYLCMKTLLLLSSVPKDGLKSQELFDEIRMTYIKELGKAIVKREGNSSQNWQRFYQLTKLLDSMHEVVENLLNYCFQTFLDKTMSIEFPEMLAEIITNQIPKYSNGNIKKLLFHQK
The target in assay [6] is 3',5'-cyclic-AMP phosphodiesterase 4B (Homo sapiens) (UniProt Q07343). The assay can be described thus: qHTS Assay for Inhibitors of PDE-IV (AID 607; active = well fitted activation curve with a large enough effect in the main read-out, with a control signal flat, not every such curve was filed as active; also: % of control where 0% means no effect). In short, it runs like this: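 The readout is membrane depolarisation from a cAMP-sensing CNG channel, detected with a potential dye at ex 535/em 590. Cells were HEK293-derived (endogenous PDE-IV) at 1000 cells/well, titrated up to 22.9 uM final.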
Chain of 3',5'-cyclic-AMP phosphodiesterase 4B (Homo sapiens) (Q07343 whole entry, looked up): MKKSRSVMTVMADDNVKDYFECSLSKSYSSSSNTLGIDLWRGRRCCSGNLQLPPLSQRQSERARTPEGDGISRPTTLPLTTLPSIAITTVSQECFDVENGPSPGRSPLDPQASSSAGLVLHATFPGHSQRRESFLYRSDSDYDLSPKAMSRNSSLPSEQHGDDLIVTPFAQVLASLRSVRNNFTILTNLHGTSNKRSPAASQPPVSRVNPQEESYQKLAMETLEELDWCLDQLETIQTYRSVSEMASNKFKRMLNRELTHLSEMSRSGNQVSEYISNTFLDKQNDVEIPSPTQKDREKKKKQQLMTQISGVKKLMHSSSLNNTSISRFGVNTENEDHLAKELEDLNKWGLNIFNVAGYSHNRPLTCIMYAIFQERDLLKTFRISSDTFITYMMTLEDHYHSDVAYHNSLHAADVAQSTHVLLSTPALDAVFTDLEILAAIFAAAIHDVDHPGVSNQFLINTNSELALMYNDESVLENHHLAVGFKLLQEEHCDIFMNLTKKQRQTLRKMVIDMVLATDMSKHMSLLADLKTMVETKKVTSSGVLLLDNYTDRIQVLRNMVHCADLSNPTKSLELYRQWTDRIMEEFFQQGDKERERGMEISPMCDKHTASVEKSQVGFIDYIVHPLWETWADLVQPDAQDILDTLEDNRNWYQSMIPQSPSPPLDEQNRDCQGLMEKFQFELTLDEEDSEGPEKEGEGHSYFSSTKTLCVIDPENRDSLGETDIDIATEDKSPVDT

Assay [7] deals with Guanine nucleotide-binding protein G(i) subunit alpha-1 (Homo sapiens) (UniProt P63096). The assay can be described thus: qHTS Assay for Inhibitors of RGS12 GoLoco Motif Activity (Green Fluorophore) (AID 879).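 Also: 0% = labeled peptide with Gαi1 and full inhibition = labeled peptide alone without protein; negative values mean loss of peptide binding seen as reduced polarization.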 In short, it runs like this: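 A drop in FITC polarization marked displacement of the FITC-tagged RGS12 GoLoco peptide (10 nM) from Gαi1 (50 nM). Compounds were incubated 10 min at room temperature in Tris pH 7.5 buffer containing 150 mM NaCl, 0.1 mM GDP and 0.05% NP40; unlabeled peptide titration served as control.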
Chain of Guanine nucleotide-binding protein G(i) subunit alpha-1 (Homo sapiens) (P63096 whole entry, looked up): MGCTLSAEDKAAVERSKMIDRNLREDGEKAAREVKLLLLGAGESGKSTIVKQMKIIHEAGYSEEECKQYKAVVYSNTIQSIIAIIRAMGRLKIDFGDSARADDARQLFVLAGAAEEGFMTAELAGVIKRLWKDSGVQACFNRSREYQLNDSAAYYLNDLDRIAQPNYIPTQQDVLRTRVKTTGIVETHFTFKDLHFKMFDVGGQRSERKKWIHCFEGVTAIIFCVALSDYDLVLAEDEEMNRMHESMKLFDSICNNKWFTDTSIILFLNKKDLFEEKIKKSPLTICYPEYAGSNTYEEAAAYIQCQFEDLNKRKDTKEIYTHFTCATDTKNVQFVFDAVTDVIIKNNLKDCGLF
A general note: qHTS replaces the single test concentration by a dilution series.

The nature of assay [8]: qHTS Assay for Identification of Small Molecule Agonists for Thrombopoietin (TPO) Signaling Pathway (AID 917). Also: % is scaled to controls: 0 for no effect and ±100 for the full control effect. In short, it runs like this: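 Human TPO receptor–transfected Ba/F3 cells (murine, IL-3-dependent) in IL-3-deficient medium; compounds plus TPO at EC50, 26 pM final; 24 hrs, 37 C; GpIIb-luciferase luminescence after 10 min RT detection.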
Assay [9] addresses Muscarinic acetylcholine receptor M1 (Rattus norvegicus) (UniProt P08482). The assay can be described thus: qHTS Assay for Antagonists of Acetylcholine Muscarinic M1 Receptor: Kinetic Measurement of Intracellular Calcium Response (AID 943). Also: nearly all actives have a fitted effect of over 75% in size. Also: potency is read from the fitted curve at half-maximal effect.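 As to activity change, negative = inhibition: Fluo-4 calcium signal as peak divided by basal fluorescence over 4 min.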 The essentials:
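Antagonism measured as reduction of carbachol-evoked (EC80, 100 nM final) calcium flux in rat M1-CHO cells after 10 min compound exposure. Fluo-4 signal read kinetically; ratio of maximal to basal fluorescence.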

Assay [10] has as its target Pyruvate kinase (Leishmania mexicana) (UniProt Q27686). The assay can be described thus: qHTS Validation Assay for Inhibitors of Leishmania Mexicana Pyruvate Kinase (AID 945).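 Also: 0% = DMSO only neutral control wells.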 The essentials: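 An endpoint luciferase assay: 0.2 nM LmPYK E451W turns over 0.5 mM PEP with 0.1 mM ADP for 1 h at room temperature, pH 7.2, before PKLight addition. Values are normalized to DMSO-only wells.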

The target in assay [11] is Pyruvate kinase PKM (Homo sapiens) (UniProt P14618). The assay can be described thus: qHTS Assay for Activators of Human Muscle Pyruvate Kinase (AID 954; active = well fitted curve in the direction sought with a large enough effect, not every such curve was filed as active;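 also: 0% = uninhibited enzyme and -100% = no enzyme or full thiadiazolimine inhibition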). The essentials: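 PKM2, human, >95% pure, 0.1 nM; PEP 0.5 mM (Km), ADP 0.1 mM; 50 mM imidazole pH 7.2, 50 mM KCl, 0.01% Tween 20, 0.05% BSA; 1 h RT; luciferase luminescence readout.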
Chain of Pyruvate kinase PKM (Homo sapiens) (P14618 whole entry, looked up): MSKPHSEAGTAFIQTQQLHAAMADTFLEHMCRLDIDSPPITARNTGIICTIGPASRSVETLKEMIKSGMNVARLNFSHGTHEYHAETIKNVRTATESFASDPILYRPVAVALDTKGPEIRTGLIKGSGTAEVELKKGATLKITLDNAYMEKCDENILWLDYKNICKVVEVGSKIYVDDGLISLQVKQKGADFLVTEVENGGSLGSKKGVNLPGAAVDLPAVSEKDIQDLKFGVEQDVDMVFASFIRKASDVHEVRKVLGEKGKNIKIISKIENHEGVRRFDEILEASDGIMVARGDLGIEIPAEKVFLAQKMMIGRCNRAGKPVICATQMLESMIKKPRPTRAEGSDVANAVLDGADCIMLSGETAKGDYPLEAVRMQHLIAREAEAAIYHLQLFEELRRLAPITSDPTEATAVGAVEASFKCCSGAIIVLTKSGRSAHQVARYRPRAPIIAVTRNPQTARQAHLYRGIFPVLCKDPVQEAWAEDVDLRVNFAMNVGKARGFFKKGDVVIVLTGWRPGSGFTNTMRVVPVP
Assay [12] addresses Alpha-galactosidase A (Homo sapiens) (UniProt P06280). Description: Counterscreen for Glucocerebrosidase Inhibitors: qHTS Assay for Human alpha-Galactosidase at pH 4.5 (AID 992). Also: 0% is about no effect. The essentials:
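Fluorogenic 4-MU alpha-D-galactoside (80 uM) hydrolysis, 2 nM enzyme, pH 4.5 citrate buffer + 0.005% Tween-20; 20 min RT; NaOH/glycine pH 10 stop; Ex365/Em440. Compounds titrated 0.7 nM–77 uM; Hill-equation AC50.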

The target in assay [13] is alpha-glucosidase (Oryza sativa, rice) (UniProt Q653V4). Description: Counterscreen for Glucocerebrosidase Inhibitors: qHTS Assay for Rice alpha-Glucosidase at pH 5.0 (AID 997).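 Also: 0% = full activity with enzyme and -100% = basal without enzyme.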 In short, it runs like this:
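Endpoint fluorogenic assay at pH 5.0: compounds (0.7 nM to 77 uM) titrated against 4 nM rice enzyme and 400 uM 4-MU-alpha-glucoside for 20 min at room temperature; NaOH/glycine stop, read ex 365/em 440 nm, Hill-fitted AC50.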
In general terms: A counterscreen serves to expose hits that act by an unwanted route or on another target.

Assay [14] deals with Alpha-galactosidase (Coffea arabica) (UniProt Q42656). The assay can be described thus: Counterscreen for Glucocerebrosidase Inhibitors: qHTS Assay for Coffee Bean alpha-Galactosidase at pH 5.9 (AID 998).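 Also: plate controls were uninhibited enzyme for no effect and no-enzyme basal signal for full effect.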 In short, it runs like this:
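Fluorogenic 4-MU substrate hydrolysis, 80 uM substrate and 2 nM coffee bean alpha-galactosidase, pH 5.9 citrate buffer, 20 min at room temperature, then NaOH/glycine stop. Titration 0.7 nM–77 uM, normalized to no-enzyme and enzyme controls, AC50 via Hill equation.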

Assay [15] has as its target Mitogen-activated protein kinase 10 (Mus musculus) (UniProt Q61831). Description: JNK3 AlphaScreen Assay (AID 530; active = well fitted curve in either direction with a large enough effect, not every such curve was filed as active). In short, it runs like this:
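qHTS titrations with 15 min compound pre-incubation before adding ATP (10 uM final). Read-out: AlphaScreen of Ser73-phosphorylated biotin-GST-cJun using HepG2 lysate JNK3 activated by IL-1β and TNFα.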
On the technique in general: Bead proximity is the source of the signal in Alpha formats.

Assay [16] concerns the target Muscarinic acetylcholine receptor M1 (Rattus norvegicus) (UniProt P08482). Description: qHTS Assay for Antagonists of Acetylcholine Muscarinic M1 Receptor: Measurement of IP-One Response (AID 944). Also: nearly all actives have a fitted effect of over 75% in size. Also: potency is read from the fitted curve at half-maximal effect. The essentials: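 IP1 accumulation measured via TR-FRET between d2-IP1 and Eu-cryptate anti-IP1 antibody after carbachol (200 nM, EC80) stimulation for 30 min; rat M1-transfected CHO cells received compound 10 min before agonist.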

Assay [17] concerns the target Glucocorticoid receptor (Homo sapiens) (UniProt P04150). The assay can be described thus: GR-EFC Redistribution (AID 451; calls by dose curve; also: potency is read from the fitted curve at half-maximal effect). As to conditions: CHO-K1 GR-EFC translocation, beta-gal luminescence, 2 h. The essentials: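 Translocation of GR-ED fusion to nuclear EA restores b-gal, read by luminescence after 1 h room-temperature detection. Engineered CHO-K1 biosensor cells, 1,000/well, exposed 2 h at 37 C to titrations up to 46 uM final.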

Assay [18] concerns the target Cytochrome P450 2D6 (Homo sapiens) (UniProt P10635). Description: qHTS Assay for Inhibitors and Substrates of Cytochrome P450 2D6 (AID 891). Also: potency is read from the fitted curve at half-maximal effect; nearly all actives have a fitted effect of over 60% in size. In short, it runs like this: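 Luminescent read-out of luciferin formed by 5 nM human CYP2D6 demethylating 30 uM Luciferin-ME EGE (Km level) over 60 min at room temperature after NADPH regeneration addition. Data normalized to full inhibition by 1.43 uM quinidine.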

Chain of Alpha-galactosidase (Coffea arabica) (Q42656 whole entry, looked up): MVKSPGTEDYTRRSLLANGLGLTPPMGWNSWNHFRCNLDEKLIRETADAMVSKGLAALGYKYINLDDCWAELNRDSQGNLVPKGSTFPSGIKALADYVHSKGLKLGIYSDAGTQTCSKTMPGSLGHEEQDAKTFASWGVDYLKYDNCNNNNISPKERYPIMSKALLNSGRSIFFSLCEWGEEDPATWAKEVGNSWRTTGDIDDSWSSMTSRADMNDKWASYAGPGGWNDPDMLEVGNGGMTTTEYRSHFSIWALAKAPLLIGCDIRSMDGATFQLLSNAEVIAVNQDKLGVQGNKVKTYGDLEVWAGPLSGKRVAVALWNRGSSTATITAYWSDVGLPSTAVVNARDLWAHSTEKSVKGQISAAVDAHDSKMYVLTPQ
Chain of Alpha-galactosidase A (Homo sapiens) (P06280 whole entry, looked up): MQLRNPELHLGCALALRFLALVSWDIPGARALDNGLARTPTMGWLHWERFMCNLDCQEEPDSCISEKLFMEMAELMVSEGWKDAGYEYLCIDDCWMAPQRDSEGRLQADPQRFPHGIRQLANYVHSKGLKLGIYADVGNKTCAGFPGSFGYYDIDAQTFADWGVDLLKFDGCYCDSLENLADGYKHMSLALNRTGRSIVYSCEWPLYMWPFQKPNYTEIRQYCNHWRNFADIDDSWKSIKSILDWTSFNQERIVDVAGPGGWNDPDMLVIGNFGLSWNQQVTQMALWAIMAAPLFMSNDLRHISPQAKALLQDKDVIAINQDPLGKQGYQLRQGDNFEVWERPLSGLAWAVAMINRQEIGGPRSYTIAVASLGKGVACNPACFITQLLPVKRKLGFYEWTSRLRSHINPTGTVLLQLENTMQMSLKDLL
Chain of Muscarinic acetylcholine receptor M1 (Rattus norvegicus) (P08482 whole entry, looked up): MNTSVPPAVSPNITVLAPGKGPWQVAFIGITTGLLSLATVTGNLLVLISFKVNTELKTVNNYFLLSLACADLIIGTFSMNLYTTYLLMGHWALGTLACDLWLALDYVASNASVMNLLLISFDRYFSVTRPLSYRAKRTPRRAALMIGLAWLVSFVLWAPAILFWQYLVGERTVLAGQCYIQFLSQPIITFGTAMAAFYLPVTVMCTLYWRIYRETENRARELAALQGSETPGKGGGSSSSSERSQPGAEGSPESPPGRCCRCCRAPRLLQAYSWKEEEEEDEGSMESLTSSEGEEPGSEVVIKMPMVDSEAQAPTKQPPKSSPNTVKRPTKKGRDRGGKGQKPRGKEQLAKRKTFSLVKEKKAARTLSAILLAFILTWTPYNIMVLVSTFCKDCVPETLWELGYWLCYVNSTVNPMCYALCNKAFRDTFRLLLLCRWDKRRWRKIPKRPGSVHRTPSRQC
Chain of Pyruvate kinase (Leishmania mexicana) (Q27686 2-499 E452W): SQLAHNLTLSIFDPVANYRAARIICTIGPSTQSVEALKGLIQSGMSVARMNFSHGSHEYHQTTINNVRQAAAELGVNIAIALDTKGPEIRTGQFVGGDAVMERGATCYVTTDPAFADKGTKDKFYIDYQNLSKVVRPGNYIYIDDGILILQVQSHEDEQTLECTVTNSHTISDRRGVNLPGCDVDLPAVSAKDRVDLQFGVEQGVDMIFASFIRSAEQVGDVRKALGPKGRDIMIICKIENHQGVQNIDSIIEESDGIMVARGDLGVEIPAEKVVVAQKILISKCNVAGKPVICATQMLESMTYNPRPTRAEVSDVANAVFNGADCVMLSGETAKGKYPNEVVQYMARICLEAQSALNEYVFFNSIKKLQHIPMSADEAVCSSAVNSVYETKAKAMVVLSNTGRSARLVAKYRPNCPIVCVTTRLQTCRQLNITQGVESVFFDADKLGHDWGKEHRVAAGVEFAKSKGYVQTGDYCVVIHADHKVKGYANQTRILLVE

For the compound `Oc1ccc2c3c1O[C@@H]1c4[nH]c5c(c4C[C@@]4(O)[C@@H](C2)N(CC2CC2)CC[C@]314)C[C@]1(O)[C@@H]2Cc3ccc(O)c4c3[C@@]1(CCN2CC1CC1)[C@H]5O4`, the results for the activity change, negative = inhibition in assay [1] and in [3] were -1.65% [at 38 µM] and -8.04% [at 38 µM], respectively. For the same compound, the Potency entry in [2] and in assay [9] was “inactive” in each case. Further, in [4], the activity, negative = inhibition was -12.2% [at 38 µM]. Moreover, in assay [5], the Potency is more than 46 µM. For the same compound, the call in assay [6], in [7], in assay [8], in assay [10], in [11] and in assay [12] was inactive. The compound was classed as inactive in [13] and in [14].

For `CC(C)N[C@@H](C)Cc1ccc(I)cc1`, the activity change, negative = inhibition in [1] is 17.5% [at 38 µM]; in assay [3], -29.8% [at 38 µM]. For the same compound, the Potency in assay [2] is 10 µM (active); in assay [5], more than 46 µM; in assay [9], 8.91 µM (active); in assay [16] it was 14.1 µM (active). Moreover, the activity, negative = inhibition in assay [4] is -4.05% [at 38 µM]. In assay [15], the Potency result is “inactive”. Further, the compound was classed as inactive in [6], in assay [7], in assay [8], in [10], in assay [11] and in [12]. Further, the compound was classed as inactive in assay [13] and in assay [14].

Turning to `COC(=O)[C@H](N)CCCN=C(N)N[N+](=O)[O-]`, in [1], the activity change, negative = inhibition is -2.03% [at 38 µM]. The Potency result in assay [2], in [15] and in [16] was “inactive” in each case. The activity, negative = inhibition in [4] is 3% [at 38 µM]. The Potency in [5] and in [17] was more than 46 µM throughout. The outcome in assay [6], in [7], in assay [8], in [10], in [11] and in [12] was inactive. Also, the result in [13] and in assay [14] was inactive.

Regarding `C[C@@]12CC[C@H]3[C@H](CCC4=CC(=O)CC[C@H]43)[C@H]1CC[C@H]2OC1(O)C(=O)c2ccccc2C1=O`, the activity change, negative = inhibition was 1.93% in assay [1] and -3.36% [at 11.4 µM] in [15]. In assay [4], the activity, negative = inhibition is -10.1%. Further, the Potency in [5] is more than 46 µM; in assay [17] it was more than 9.22 µM. For the same compound, in assay [6], the call was inactive.

Take `C[C@H](c1ccccc1)N1CCN([C@@H](C)c2ccccc2)CC1`: the activity change, negative = inhibition was -6.57% in [1], -16% [at 2.29 µM] in assay [2] and 1.95% [at 11.4 µM] in assay [15]. Besides, the activity, negative = inhibition in assay [4] was -0.496%. In addition, the figures for the Potency in [5] and in [18] were more than 46 µM and 0.0631 µM (active), respectively. In addition, the compound was classed as inactive in assay [6].

`C=CCN1CC[C@]23c4c5ccc(O)c4O[C@@H]2/C(=N/NC(=O)c2ccccc2)CC[C@@]3(O)[C@H]1C5`: in assay [1], the activity change, negative = inhibition is -2.73% [at 38 µM]. Moreover, the Potency entry in [2], in [15], in assay [9] and in assay [16] was “inactive” throughout. Moreover, in assay [4], the activity, negative = inhibition is -23.6% [at 38 µM]. For the same compound, the Potency in assay [5] and in assay [17] was more than 46 µM throughout. Moreover, the outcome in assay [6], in assay [7], in [8], in assay [10], in assay [11] and in assay [12] was inactive. Further, the compound was classed as inactive in assay [13] and in assay [14].
